Hits are enriched below; roughly 2.5% of the tested compounds scored in any of these assays.
Jurkat NFkB inh – lowers PMA/ionomycin-induced NF-kB signal in Jurkat cells; PMA/ionomycin-induced NF-kB luciferase reporter, luminescence; inhibition, % at 4 µM; 330,000 compounds, 0.53% hits; in the data active = inhibition above about 50%
KLF5 inh – suppresses KLF5 promoter-driven expression | inhibition, % at 5 µM | AID 1700 | DLD-1 KLF5 promoter-luciferase reporter, luminescence | 290,000 compounds, 0.23% hits;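 active = inhibition above a per-plate limit of that plate's mean compound inhibition plus 3 SD, cut at about 60% in these data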;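 also: 0% = DMSO wells and 100% = LY294002 at 200 µM; higher means less KLF5 promoter-driven luciferase light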
aSyn UTR inh – 5' untranslated region of α-synuclein, MLPCN primary screen; alpha-synuclein 5'UTR reporter, inhibitor activity; inhibition, % (tested at 7.5 µM); 300,000 compounds, 0.82% hits; in the data active = inhibition above about 60%;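 also: H4 neuroglioblastoma cells stably carrying SNCA 5'UTR luciferase fusion; 0% = DMSO wells and 100% = positive control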
TMEM16A act – activates or potentiates the mouse TMEM16A chloride channel; HEK293 TMEM16A/YFP-H148Q/I152L, iodide quench fluorescence; hits give low values; AID 623877; 340,000 compounds, 0.3% hits; Q8BHY3; B-score at 10 µM;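 active = fluorescence-ratio B-score plate-corrected deviation score at least 3 library SD below zero, with starting fluorescence score within 5 deviations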;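 also: channel opened by trigger with iodide after compound preincubation; score built on the fluorescence ratio of max minus min over baseline; more negative score means more quench and so TMEM16A activation or potentiation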
697 NFkB inh – inhibitors of the PMA/ionomycin-induced NF-kB reporter in 697 B cells | 697 B-cell NF-kB luciferase reporter, 16 h | inhibition, % at 4 µM | 330,000 compounds, 0.33% hits; in the data active = inhibition above about 35%
ANO1 block – mouse TMEM16A channel inhibition, primary screen | 310,000 compounds, 1.2% hits | normalized B-score (activity score, 25-100; higher = stronger inhibition) at 10 µM | Q8BHY3 | HEK293 TMEM16A/YFP iodide influx fluorescence, ionomycin | AID 588511;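 active = ratio plate-corrected score three or more library SD toward inhibition, starting fluorescence score within five deviations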;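 also: score derived from kinetic fluorescence span divided by baseline fluorescence per well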
697 NFkB conf – inhibitors of the PMA/ionomycin-induced NF-kB reporter in 697 B cells, retest | 697 B-cell NF-kB luciferase, 16 h | inhibition, % at 4 µM | 2,000 compounds, 35% hits | shares compounds with 697 NFkB inh; in the data active = inhibition mostly above about 28%, no sharp cut-off; inactive = mostly below about 22%
* = called active by the depositor.

Screening Cc1ccc(/C=N/Nc2ccc(Cl)c(C(=O)O)c2)s1 returned Jurkat NFkB inh -107, KLF5 inh -100, aSyn UTR inh -153, TMEM16A act inactive, 697 NFkB inh -298, ANO1 block inactive and 697 NFkB conf -39.
For O=C1N/C(=C\c2ccc(O)cc2)C(=O)c2ccccc21 the results were Jurkat NFkB inh 6, KLF5 inh -16, aSyn UTR inh -12, TMEM16A act inactive, 697 NFkB inh 45*, ANO1 block 25* and 697 NFkB conf 6.
CCOC(=O)c1cn[nH]c1NC(=S)Nc1ccc(OC)cc1 was read as Jurkat NFkB inh -128, KLF5 inh 25, aSyn UTR inh 8, TMEM16A act inactive, 697 NFkB inh -371, ANO1 block inactive and 697 NFkB conf -199.
For COc1ccc(/C=C2/SC(=S)N(CCCC(=O)Nc3ccc(O)cc3)C2=O)cc1 the results were Jurkat NFkB inh -16, KLF5 inh 17, aSyn UTR inh 68*, TMEM16A act inactive, 697 NFkB inh 71*, ANO1 block inactive and 697 NFkB conf 79*.
Screening COc1cccc(NC(=O)c2cnc(SCC(=O)NCc3ccc4c(c3)OCO4)n(C)c2=O)c1 returned Jurkat NFkB inh -20, aSyn UTR inh -82, TMEM16A act inactive, 697 NFkB inh -8 and ANO1 block inactive.
Screening O=C(Nc1nc2c(Br)cc(Br)cc2c(=O)s1)c1ccco1 returned Jurkat NFkB inh 15, KLF5 inh -8, aSyn UTR inh -31, TMEM16A act inactive, 697 NFkB inh 36*, ANO1 block inactive and 697 NFkB conf 37*.
CC(=O)N1CCN(C(=O)COC(=O)COc2c(C)cc(C)cc2C)CC1 was read as Jurkat NFkB inh 8, TMEM16A act inactive and 697 NFkB inh 15.
For O=S(=O)(c1ccc2c(c1)OCCO2)C1CCC(S(=O)(=O)c2c(F)cccc2F)CC1 (configuration not stated) the results were Jurkat NFkB inh 7, TMEM16A act inactive and 697 NFkB inh 8.
For Cc1ccc(NC(=O)c2ccsc2)cc1NS(C)(=O)=O the results were Jurkat NFkB inh -10, KLF5 inh -18, aSyn UTR inh 2, TMEM16A act inactive, 697 NFkB inh 18 and ANO1 block inactive.
`Cc1nc(N)[nH]c(=O)c1CCCNc1ccc(CCC2(CCl)OCCO2)cc1` gave TMEM16A act inactive.
`COc1ccc(NC(=O)C(=O)NCC(c2ccco2)N2CCc3ccccc3C2)cc1OC` (configuration not stated) gave Jurkat NFkB inh 5, aSyn UTR inh 14, TMEM16A act inactive, 697 NFkB inh 1 and ANO1 block inactive.
Screening COCCn1c(C)cc(C(=O)COC(=O)c2n[nH]c3ccccc23)c1C returned Jurkat NFkB inh -55, KLF5 inh -73, aSyn UTR inh 81*, TMEM16A act inactive, 697 NFkB inh -393, ANO1 block inactive and 697 NFkB conf -117.
c1ccc(-c2noc(-c3ccc4ccccc4c3)n2)cc1 was read as Jurkat NFkB inh -100, KLF5 inh 37, aSyn UTR inh 77*, TMEM16A act inactive, 697 NFkB inh -354, ANO1 block inactive and 697 NFkB conf -359.
Screening CCCCCCCCNC(=O)c1ccc(C)cc1 returned Jurkat NFkB inh -25, KLF5 inh -17, aSyn UTR inh 6, 697 NFkB inh 80*, ANO1 block inactive and 697 NFkB conf -8.
For COc1ccc(C(C2C(=O)CC(C)(C)CC2=O)C2C(=O)CC(C)(C)CC2=O)cc1 the results were Jurkat NFkB inh 12, KLF5 inh -20, aSyn UTR inh 2, TMEM16A act inactive, 697 NFkB inh 13 and ANO1 block inactive.

Screens (PubChem)
